Data reported in PubChem BioAssay (NCATS).
Records with an inconclusive call do not appear. Activity calls are given as the source filed them. Calls follow the shape of the dose curve; as a rule, active = well fitted curve in the direction sought with a large enough effect; inconclusive = small, poorly fitted or top-dose-only effect, or another doubt; inactive = no such curve, though single readings can be large; an effect the other way counts as inactive or inconclusive.

Experiments:
[1] = Quantitative High-Throughput drug screen in 47 multiple myeloma cell lines against the NCATS MIPE library collection: AMO1_DSMZ cell viability assay (AID 1918927; also: nearly all actives have a fitted effect of over 30% in size)
In short: (§1)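 Approved and investigational drugs from MIPE 4.0 were added by pin tool to 500 cells per well. After 48 hours at 37C, ATP-based CellTiter-Glo luminescence indicated remaining viability.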

[2] = Quantitative High-Throughput drug screen in 47 multiple myeloma cell lines against the NCATS MIPE library collection: ARP1_JJKsccF8 cell viability assay (AID 1918928; also: nearly all actives have a fitted effect of over 40% in size)
In short: (§2)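 Viability screen: myeloma cells (500/well) incubated 48 h at 37 °C, humidified 5% CO2, with pinned library compounds; CellTiter-Glo added, luminescence read; DMSO wells set 100%, medium-only wells 0%.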

[3] = Quantitative High-Throughput drug screen in 47 multiple myeloma cell lines against the NCATS MIPE library collection: ARD_JJKsccE7 cell viability assay (AID 1918929)
In short: as §1

[4] = Quantitative High-Throughput drug screen in 47 multiple myeloma cell lines against the NCATS MIPE library collection: Karpas620_DSMZ cell viability assay (AID 1918959); also: nearly all actives have a fitted effect of over 30% in size
In short: (§3)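 qHTS of the MIPE 4.0 collection: 500 myeloma cells/well, 48 h drug exposure at 37C in 5% CO2, then CellTiter-Glo for 5 min at room temperature before luminescence reading.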

[5] = Quantitative High-Throughput drug screen in 47 multiple myeloma cell lines against the NCATS MIPE library collection: KMM1_JCRB cell viability assay (AID 1918960); also: nearly all actives have a fitted effect of over 30% in size
In short: as §2

[6] = Quantitative High-Throughput drug screen in 47 multiple myeloma cell lines against the NCATS MIPE library collection: KHM11_PLB cell viability assay (AID 1918962); also: nearly all actives have a fitted effect of over 35% in size
In short: as §3

[7] = Quantitative High-Throughput drug screen in 47 multiple myeloma cell lines against the NCATS MIPE library collection: INA6_PLB cell viability assay (AID 1918965; also: nearly all actives have a fitted effect of over 55% in size)
In short: (§4)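 Luminescent ATP measurement with CellTiter-Glo gives viability, scaled between DMSO-only wells (100%) and media-only wells (0%). Cells, 500 per well, faced library compounds for 48 hours at 37C.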

[8] = Quantitative High-Throughput drug screen in 47 multiple myeloma cell lines against the NCATS MIPE library collection: JJN3_DSMZ cell viability assay (AID 1918966; also: nearly all actives have a fitted effect of over 50% in size)
In short: as §1

[9] = Quantitative High-Throughput drug screen in 47 multiple myeloma cell lines against the NCATS MIPE library collection: Karpas25_ECACC cell viability assay (AID 1918968; also: nearly all actives have a fitted effect of over 35% in size)
In short: as §1

[10] = Quantitative High-Throughput drug screen in 47 multiple myeloma cell lines against the NCATS MIPE library collection: KMS27_JCRB cell viability assay (AID 1918970); also: nearly all actives have a fitted effect of over 30% in size
In short: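 Myeloma cells (500 per well) were exposed to MIPE 4.0 compounds for 48 h at 37 °C, 5% CO2; viability was read as ATP luminescence with CellTiter-Glo, normalized to DMSO-only (100%) and media-only (0%) wells.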

[11] = Quantitative High-Throughput drug screen in 47 multiple myeloma cell lines against the NCATS MIPE library collection: KMS12BM_JCRB cell viability assay (AID 1918971); also: nearly all actives have a fitted effect of over 35% in size
In short: (§5)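 Viability readout: CellTiter-Glo luminescence following 5 min room-temperature incubation with reagent. Prior exposure: 48 h, 37C, humidified 5% CO2, 500 cells per well.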

[12] = Quantitative High-Throughput drug screen in 47 multiple myeloma cell lines against the NCATS MIPE library collection: KMS12PE_JCRB cell viability assay (AID 1918972); also: nearly all actives have a fitted effect of over 30% in size
In short: as §4

[13] = Quantitative High-Throughput drug screen in 47 multiple myeloma cell lines against the NCATS MIPE library collection: KMS20_JCRB cell viability assay (AID 1918973); also: nearly all actives have a fitted effect of over 45% in size
In short: as §1

[14] = Quantitative High-Throughput drug screen in 47 multiple myeloma cell lines against the NCATS MIPE library collection: KMS26_JCRB cell viability assay (AID 1918975); also: nearly all actives have a fitted effect of over 45% in size
In short: as §5

[15] = Quantitative High-Throughput drug screen in 47 multiple myeloma cell lines against the NCATS MIPE library collection: MMM1_PLB cell viability assay (AID 1918976); conditions: MMM1 myeloma cells viability, CellTiter-Glo, 48 h; also: nearly all actives have a fitted effect of over 35% in size
In short: (§6)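 qHTS format: cells plated (500/well), pin-dosed with MIPE 4.0 compounds, kept 48 h at 37 °C. Readout was CellTiter-Glo luminescence, median RLU.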

[16] = Quantitative High-Throughput drug screen in 47 multiple myeloma cell lines against the NCATS MIPE library collection: MOLP8_DSMZ cell viability assay (AID 1918977); also: nearly all actives have a fitted effect of over 45% in size
In short: as §6

[17] = Quantitative High-Throughput drug screen in 47 multiple myeloma cell lines against the NCATS MIPE library collection: NCIH929_DSMZ cell viability assay (AID 1918978); also: nearly all actives have a fitted effect of over 35% in size
In short: as §6

[18] = Quantitative High-Throughput drug screen in 47 multiple myeloma cell lines against the NCATS MIPE library collection: Karpas417_ECACC cell viability assay (AID 1918961); conditions: Karpas417 myeloma viability, CellTiter-Glo ATP luminescence, 48 h; viability (% of DMSO): at 45.8 µM (top of the series)
In short: as §4

[19] = Quantitative High-Throughput drug screen in 47 multiple myeloma cell lines against the NCATS MIPE library collection: KMS21BM_JCRB cell viability assay (AID 1918974)
In short: as §1

[20] = Quantitative High-Throughput drug screen in 47 multiple myeloma cell lines against the NCATS MIPE library collection: OCIMY1_PLB cell viability assay (AID 1918979); also: nearly all actives have a fitted effect of over 35% in size
In short: as §6
Potency is read from the fitted curve at half-maximal effect.

| Compound | Potency [1] | Potency [2] | Potency [3] | Potency [4] | Potency [5] | Potency [6] | Potency [7] | Potency [8] | Potency [9] | Potency [10] | Potency [11] | Potency [12] | Potency [13] | Potency [14] | Potency [15] | Potency [16] | Potency [17] | Potency [18] | Potency [19] | Potency [20] |
| --- | --- | --- | --- | --- | --- | --- | --- | --- | --- | --- | --- | --- | --- | --- | --- | --- | --- | --- | --- | --- |
| C[C@@H]1[C@@H](C(=O)C[C@H]2O[C@@H]3O[C@]4(C)CC[C@@H]5[C@H](C)CC[C@@H]([C@H]2C)[C@@]35OO4)O[C@@H]2O[C@]3(C)CC[C@H]4[C@H](C)CC[C@@H]1[C@@]24OO3 | 83.3 nM (active) | 132 nM (active) | 148 nM (active) | 41.8 nM (active) | 46.9 nM (active) | 332 nM (active) | 264 nM (active) | 296 nM (active) | 52.6 nM (active) | 166 nM (active) | 372 nM (active) | 83.3 nM (active) | 469 nM (active) | 590 nM (active) | 418 nM (active) | 526 nM (active) | 132 nM (active) |  |  |  |
| COC1(CS(=O)c2ccccc2)CCN(CCc2c[nH]c3ccc(F)cc23)CC1 (centres undefined) |  | inactive | inactive |  |  | inactive |  | inactive | 9350 nM (active) |  | inactive |  |  | inactive | 3720 nM (active) | inactive | inactive | inactive | inactive | inactive |
| O=P1(NCCCl)OCCCN1CCCl (centres undefined) | 5900 nM (active) |  |  |  |  |  |  |  |  |  |  |  |  | inactive |  | inactive | inactive |  | 7430 nM (active) |  |
| CC(O)(CS(=O)(=O)c1ccc(F)cc1)C(=O)Nc1ccc(C#N)c(C(F)(F)F)c1 (centres undefined) | 662 nM (active) |  | 1660 nM (active) | 2090 nM (active) | 2640 nM (active) | 1870 nM (active) | 590 nM (active) | 4690 nM (active) | 264 nM (active) | 2350 nM (active) | 23500 nM (active) | 1660 nM (active) | 935 nM (active) | 1180 nM (active) |  |  | 187 nM (active) | 372 nM (active) |  |  |
| C[C@@H]1[C@@H](CC(C[C@H]2O[C@@H]3O[C@]4(C)CC[C@@H]5[C@H](C)CC[C@@H]([C@H]2C)[C@@]35OO4)C[S+](=O)([O-])c2ccc(COC(=O)N(C)C)cc2)O[C@@H]2O[C@]3(C)CC[C@H]4[C@H](C)CC[C@@H]1[C@@]24OO3 (some centres undefined) | 118 nM (active) | 93.5 nM (active) | 118 nM (active) | 41.8 nM (active) | 105 nM (active) |  | 235 nM (active) | 148 nM (active) | 118 nM (active) | 187 nM (active) | 148 nM (active) | 83.3 nM (active) | 264 nM (active) | 296 nM (active) | 148 nM (active) | 187 nM (active) | 83.3 nM (active) | 132 nM (active) |  | 187 nM (active) |
| Cc1cccc(C)c1NC(=O)CN1CCCC1=O |  | inactive | inactive | inactive | inactive | inactive | inactive |  | inactive | inactive | inactive | inactive |  | inactive |  |  | inactive |  |  | inactive |
| C[C@@H]1O[C@@H](O[C@H]2C[C@@H](O)[C@]3(CO)[C@H]4[C@H](O)C[C@]5(C)[C@@H](C6=CC(=O)OC6)CC[C@]5(O)[C@@H]4CC[C@]3(O)C2)[C@H](O)[C@H](O)[C@H]1O | 9.3 nM (active) | 41.8 nM (active) | 14.8 nM (active) | 37.2 nM (active) |  | 37.2 nM (active) | 23.5 nM (active) | 105 nM (active) | 37.2 nM (active) | 18.7 nM (active) | 66.2 nM (active) | 10.5 nM (active) | 23.5 nM (active) | 105 nM (active) |  |  | 59 nM (active) |  |  | 20.9 nM (active) |
| Cc1cc(SCc2sc(-c3ccc(C(F)(F)F)c(F)c3)nc2C)ccc1OCC(=O)O |  |  |  |  |  |  |  | inactive | 16600 nM (active) |  |  | 18700 nM (active) |  | 4690 nM (active) |  |  | 20900 nM (active) |  |  | inactive |
| Cn1cc(C2=C(c3cn(C4CCN(Cc5ccccn5)CC4)c4ccccc34)C(=O)NC2=O)c2ccccc21 | 935 nM (active) |  | 9350 nM (active) | 5900 nM (active) | 4180 nM (active) |  | 4690 nM (active) | 14800 nM (active) | 8330 nM (active) | 18700 nM (active) | 23500 nM (active) | 2350 nM (active) |  | 16600 nM (active) |  | inactive | 5900 nM (active) |  | 166 nM (active) | inactive |
| C#CCN(C)[C@H](C)Cc1ccccc1 |  | inactive | inactive | inactive |  | inactive |  | 8330 nM (active) | inactive |  |  | inactive | inactive | inactive | 2960 nM (active) |  | inactive |  |  | inactive |
| COC[C@H]1OC(=O)c2coc3c2[C@@]1(C)C1=C(C3=O)C2CCC(=O)[C@@]2(C)C[C@H]1OC(C)=O (some centres undefined) | 8330 nM (active) | 1480 nM (active) | 14800 nM (active) | 4690 nM (active) | 7430 nM (active) | 3320 nM (active) | 2350 nM (active) | 10500 nM (active) | 526 nM (active) | 14800 nM (active) | 10500 nM (active) | 16600 nM (active) |  | 1180 nM (active) | 2640 nM (active) | 1320 nM (active) | 469 nM (active) |  |  |  |
| O=c1[nH]c2ccccc2n1CCCN1CCC(n2c(=O)[nH]c3cc(Cl)ccc32)CC1 |  |  |  | 20900 nM (active) |  | inactive | 18700 nM (active) | inactive | 37.2 nM (active) |  |  | 18700 nM (active) |  |  |  | inactive |  |  | 118 nM (active) | inactive |
| Cc1sc2c(c1C)C(c1ccc(Cl)cc1)=N[C@@H](CC(=O)OC(C)(C)C)c1nnc(C)n1-2 | 83.3 nM (active) | 209 nM (active) | 41.8 nM (active) | 132 nM (active) | 66.2 nM (active) | 8.3 nM (active) | 29.6 nM (active) | 296 nM (active) | 526 nM (active) | 52.6 nM (active) | 187 nM (active) | 29.6 nM (active) | 1180 nM (active) | 526 nM (active) | 1050 nM (active) |  | 148 nM (active) |  |  |  |
| CN(C)CCc1ccc(O)cc1 | inactive |  | inactive | inactive | inactive |  |  |  |  | inactive | inactive | inactive |  | inactive | 1660 nM (active) | inactive | inactive | inactive | inactive | inactive |
| COc1ccc(C(=O)c2c(C)n(CCN3CCOCC3)c3ccccc23)cc1 | inactive | inactive | inactive |  | inactive | inactive |  |  |  | inactive | inactive |  |  |  |  | inactive | inactive |  |  | inactive |
| CC1=C2C[C@@H]3[C@@H](CC=C4C[C@@H](O)CC[C@@]43C)[C@@H]2CC[C@]12O[C@H]1C[C@H](C)CN[C@H]1[C@H]2C | inactive | inactive | inactive | inactive | inactive |  | inactive |  | inactive | inactive |  | inactive | 46.9 nM (active) | inactive | 9350 nM (active) | inactive | inactive |  |  | inactive |
